Source: PubChem BioAssay

Biological target: Concanavalin-A (Canavalia ensiformis) (UniProt P02866)
Test: compounds binding concanavalin A lectin – biochemical, small-molecule microarray, Alexa647 label, 635 nm, artefact control for SMM control protein annotation, primary screen (AID 1127);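 note: z combines 667 nm emission intensity with signal-to-noise across three replicate slides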
Conditions: ConA-A647 binding fluorescence, higher = more signal

Sequence of Concanavalin-A (Canavalia ensiformis) (P02866 whole entry, looked up): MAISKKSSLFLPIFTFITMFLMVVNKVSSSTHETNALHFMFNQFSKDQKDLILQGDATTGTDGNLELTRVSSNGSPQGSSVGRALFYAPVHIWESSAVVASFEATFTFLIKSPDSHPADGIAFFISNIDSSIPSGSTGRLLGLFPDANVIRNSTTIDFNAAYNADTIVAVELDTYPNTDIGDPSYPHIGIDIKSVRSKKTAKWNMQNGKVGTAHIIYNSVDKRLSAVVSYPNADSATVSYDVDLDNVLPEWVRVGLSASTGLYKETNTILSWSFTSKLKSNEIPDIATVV

SMILES | composite z-score
C=C[C@@H](COC(=O)OC(C)(C)C)N(Cc1ccc(OC)cc1)S(=O)(=O)c1ccc(Br)cc1 | 0.802
COc1ccc([Si](C)(C)[C@H]2[C@H](CCO)O[C@@]3(C(=O)N(Cc4ccc(N(C=O)c5ccccc5)cc4)c4ccccc43)[C@@H]2C)cc1 | 0.538
COCCOC(=O)N1C(=O)[C@@]2(c3cc(C#Cc4ccc(OC)cc4)ccc31)[C@H](c1ccc(OCCO)cc1)N1[C@H](c3ccccc3)[C@H](c3ccccc3)OC(=O)[C@H]1[C@@H]2C(=O)N1CCN(c2ncccn2)CC1 | 1.11
COc1ccc(C#Cc2ccc3c(c2)[C@]2(C(=O)N3)[C@H](c3ccccc3OCCO)N3[C@H](c4ccccc4)[C@H](c4ccccc4)OC(=O)[C@H]3[C@@H]2C(=O)Nc2nc3ccccc3s2)cc1 | 0.931
CCCC[C@@H]1C[C@H]1[C@@H](NC(=O)C(C)(C)C)c1ccc(C(F)(F)F)cc1 | -0.0101
COC(=O)C(CC#Cc1ccc2c(c1)[C@]1(C(=O)N2)[C@H](c2ccc(OCCO)cc2)N2[C@H](c3ccccc3)[C@H](c3ccccc3)OC(=O)[C@H]2[C@@H]1C(=O)Nc1nc2ccccc2s1)C(=O)OC | 1.16
COc1ccc(CCNC(=O)[C@@]2(Sc3ccc(C)cc3)CC(=O)N(C(C)C)[C@@H]2c2ccc(CO)cc2I)cc1 | -0.613
COC(=O)[C@@]1(Cc2ccc(F)cc2)[C@H]2c3cc(C(=O)N4CCCC4)n(Cc4ccc(S(C)(=O)=O)cc4)c3C[C@H]2CN1C(=O)c1ccccc1 | 1.05
O=C1c2ccccc2[C@](Cc2ccccc2I)(C(=O)NCCN2CCOCC2)[C@H](c2ccc(CO)cc2)N1C1CCCCC1 | 1.15
COC(=O)[C@@]1(CCS(=O)(=O)c2ccccc2)N=C(c2ccc(OCCCO)cc2)O[C@H]1c1ccccc1CN=[N+]=[N-] | 1.08
COCCOC(=O)N1C(=O)[C@@]2(c3cc(C#CCNC(N)=O)ccc31)[C@H](C(=O)Nc1nc3ccccc3s1)[C@H]1C(=O)O[C@H](c3ccccc3)[C@H](c3ccccc3)N1[C@@H]2c1ccc(OCCO)cc1 | 0.994
CC(C)NC(=O)[C@@H]1c2ccccc2C(=O)N(C2Cc3ccccc3C2)[C@H]1c1ccc(CO)cc1 | 0.771
CC(C)=CCCC(C)=CC(O)C1C=CC2C(=O)N(C)C(=O)C2N1Nc1ccccc1 (stereo not given) | 1.18
[N-]=[N+]=NCc1ccccc1C[C@]1(C(=O)N2CCCCC2)N=C(c2ccc(OCCCO)cc2)O[C@H]1c1ccccc1N=[N+]=[N-] | 1.1
CCOC(=O)C[C@H]1[C@H](OC(=O)c2ccc(C(=O)c3ccccc3)cc2)[C@@H](NC(=O)CC(C)C)c2cc(OCCCO)ccc2N1C(=O)c1ccc2ccccc2n1 | 1.12

Tested on: not listed separately
Test: compounds binding Alexa647 anti-His antibody – biochemical, small-molecule microarray, 635 nm fluorescence, artefact control for SMM control protein annotation, primary screen (AID 1128);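 note: score merges feature fluorescence with signal-to-noise for each printed compound spot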
Conditions: higher = more signal

SMILES | composite z-score
C=C(COC)/C(=C/C[C@H](OC(C)=O)c1ccc(CO)o1)c1cc(C(=O)OC)ccc1OC | 0.795
O=C(NCCN1CCOCC1)C1N=C(c2ccc(OCCCO)cc2)N(c2ccccc2)O1 (stereo not given) | 1.22
COCCOC(=O)N1C(=O)[C@@]2(c3cc(C#CCCO)ccc31)[C@H](C(=O)N1CCCCCCC1)[C@H]1C(=O)O[C@H](c3ccccc3)[C@H](c3ccccc3)N1[C@@H]2c1ccc(OCCO)cc1 | 1.19
COc1cc(Br)cc(C(O)C2C=CC3C(=O)N(C)C(=O)C3N2N2CCCCC2)c1OC (stereo not given) | 0.286
C=C(C)[C@@H]1CC=C(C(O)C2C=CC3C(=O)N(C)C(=O)C3N2Nc2ccccc2)CC1 (stereo not given in full) | -0.243
O=C(N1CCCCC1)[C@]1(Cc2ccccc2)N=C(c2ccc(OCCCO)cc2)O[C@@H]1c1ccccc1 | 2.63
CC(C)c1ccc(NN2C(C(O)c3ccc(B(O)O)cc3)C=CC3C(=O)N(c4ccccc4)C(=O)C32)cc1 (stereo not given) | 1.24
C=CCNC(=O)[C@@H]1[C@H]2C(=O)O[C@H](c3ccccc3)[C@H](c3ccccc3)N2[C@H](c2ccccc2OCCO)[C@@]12C(=O)N(C(=O)OCCOC)c1ccccc12 | 0.439
CC(C)C(O)C1C=CC2C(=O)N(c3ccccc3)C(=O)C2N1Nc1ccc([N+](=O)[O-])cc1 (stereo not given) | 0.663
COC(=O)[C@@]1(Cc2ccc(OC)cc2)[C@@H]2C(=CC(=O)[C@H]2CC(=O)C(=O)N2CCCC2)CN1C(=O)c1ccccc1 | 1.47
COC(=O)[C@@]1(Cc2ccc(OC)cc2)[C@H]2c3cc(C(=O)N(C)C)n(Cc4ccc(S(C)(=O)=O)cc4)c3C[C@H]2CN1C(=O)c1ccccc1 | 1.84
COCCOC(=O)N1C(=O)[C@@]2(c3cc(C#CC4(O)CCCCCC4)ccc31)[C@H](c1ccc(OCCO)cc1)N1[C@H](c3ccccc3)[C@H](c3ccccc3)OC(=O)[C@H]1[C@@H]2C(=O)N1CCN(c2ncccn2)CC1 | 1.39
COc1ccc(C#Cc2ccc3c(c2)[C@]2(C(=O)N3)[C@H](C(=O)Nc3nc4ccccc4s3)[C@H]3C(=O)O[C@H](c4ccccc4)[C@H](c4ccccc4)N3[C@@H]2c2ccc(O)cc2)cc1 | 0.973
OCCCC1=CC(c2cccs2)N(Cc2cc3c(cc2Br)OCO3)CC1 (stereo not given) | 0.992
CCN(CC)c1ccc(N2CC=CC34O[C@@H]5C=CCCOC(=O)C5[C@H]3C(=O)N(CCCCCCO)[C@@H]4C2=O)cc1 (stereo not given in full) | 1.43
CCCCCN1CC=CC23O[C@@H]4/C=C\CCC(C)OC(=O)C4[C@H]2C(=O)N(C(C)CO)[C@@H]3C1=O (stereo not given in full) | -0.361
CC(C)OC(=O)C=C1C[C@@H](c2ccccn2)O[C@@H](c2ccccn2)O1 | 0.772
C=CCOC(=O)[C@H]1[C@@H]2C(=O)O[C@@H](c3ccccc3)[C@@H](c3ccccc3)N2[C@@H](c2ccc(OCCOC(=O)[C@@H]3C[C@@H]4C(=O)N[C@@H](CCCCNC(C)=O)C(=O)N4[C@@H]3c3ccc(O)cc3)cc2)[C@]12C(=O)Nc1ccccc12 | 3.17

SMILES | composite z-score
Cc1nc2cc(Br)ccc2c(=O)o1 | 0.302
C=CCOC(=O)[C@H]1[C@@H]2C(=O)O[C@@H](c3ccccc3)[C@@H](c3ccccc3)N2[C@@H](c2ccc(OCCOC(=O)[C@H]3C[C@H]4C(=O)N[C@@H](CCCCNC(C)=O)C(=O)N4[C@H]3c3ccc(O)cc3)cc2)[C@]12C(=O)Nc1ccc(I)cc12 | 0.748
C=C[C@@H](COC(=O)OC(C)(C)C)N(Cc1ccc(OC)cc1)S(=O)(=O)c1ccc(Br)cc1 | 1.03
COc1ccc([Si](C)(C)[C@H]2[C@H](CCO)O[C@@]3(C(=O)N(Cc4ccc(N(C=O)c5ccccc5)cc4)c4ccccc43)[C@@H]2C)cc1 | 0.841
COCCOC(=O)N1C(=O)[C@@]2(c3cc(C#Cc4ccc(OC)cc4)ccc31)[C@H](c1ccc(OCCO)cc1)N1[C@H](c3ccccc3)[C@H](c3ccccc3)OC(=O)[C@H]1[C@@H]2C(=O)N1CCN(c2ncccn2)CC1 | 0.343
COc1ccc(C#Cc2ccc3c(c2)[C@]2(C(=O)N3)[C@H](c3ccccc3OCCO)N3[C@H](c4ccccc4)[C@H](c4ccccc4)OC(=O)[C@H]3[C@@H]2C(=O)Nc2nc3ccccc3s2)cc1 | 1.5
CCCC[C@@H]1C[C@H]1[C@@H](NC(=O)C(C)(C)C)c1ccc(C(F)(F)F)cc1 | 1.73
COC(=O)C(CC#Cc1ccc2c(c1)[C@]1(C(=O)N2)[C@H](c2ccc(OCCO)cc2)N2[C@H](c3ccccc3)[C@H](c3ccccc3)OC(=O)[C@H]2[C@@H]1C(=O)Nc1nc2ccccc2s1)C(=O)OC | 1.6
COc1ccc(CCNC(=O)[C@@]2(Sc3ccc(C)cc3)CC(=O)N(C(C)C)[C@@H]2c2ccc(CO)cc2I)cc1 | 0.622
COC(=O)[C@@]1(Cc2ccc(F)cc2)[C@H]2c3cc(C(=O)N4CCCC4)n(Cc4ccc(S(C)(=O)=O)cc4)c3C[C@H]2CN1C(=O)c1ccccc1 | 1.9
O=C1c2ccccc2[C@](Cc2ccccc2I)(C(=O)NCCN2CCOCC2)[C@H](c2ccc(CO)cc2)N1C1CCCCC1 | 1.77
COC(=O)[C@@]1(CCS(=O)(=O)c2ccccc2)N=C(c2ccc(OCCCO)cc2)O[C@H]1c1ccccc1CN=[N+]=[N-] | 2.29
COCCOC(=O)N1C(=O)[C@@]2(c3cc(C#CCNC(N)=O)ccc31)[C@H](C(=O)Nc1nc3ccccc3s1)[C@H]1C(=O)O[C@H](c3ccccc3)[C@H](c3ccccc3)N1[C@@H]2c1ccc(OCCO)cc1 | -0.187
CC(C)NC(=O)[C@@H]1c2ccccc2C(=O)N(C2Cc3ccccc3C2)[C@H]1c1ccc(CO)cc1 | 1.51
CC(C)=CCCC(C)=CC(O)C1C=CC2C(=O)N(C)C(=O)C2N1Nc1ccccc1 (stereo not given) | 1.17
[N-]=[N+]=NCc1ccccc1C[C@]1(C(=O)N2CCCCC2)N=C(c2ccc(OCCCO)cc2)O[C@H]1c1ccccc1N=[N+]=[N-] | 2.87
CCOC(=O)C[C@H]1[C@H](OC(=O)c2ccc(C(=O)c3ccccc3)cc2)[C@@H](NC(=O)CC(C)C)c2cc(OCCCO)ccc2N1C(=O)c1ccc2ccccc2n1 | 1.35
